# Results: PubChem BioAssay (NCATS)
# Records with an inconclusive call do not appear. Activity calls are given as the source filed them. The call rests on the fitted dose curve; in most records, active means well fitted curve in the direction sought with a large enough effect; inconclusive means small, poorly fitted or top-dose-only effect, or another doubt; inactive means no such curve, though single readings can be large or run the other way.
# Test: qHTS for differential inhibitors of proliferation of Plasmodium falciparum line GB4 (AID 1816);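 further: parasite growth measured after 72 h incubation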
# Settings: Potency: Plasmodium falciparum GB4 proliferation inhibition; series mostly up to 28.7 µM
# Potency means the concentration at half of the fitted maximal effect.
row,Compound,Potency
1,C[N+](C)(C)CCCCCCCCCC[N+](C)(C)C,3.98 µM (active)
2,NC(N)=N/N=C/c1c(Cl)cccc1Cl,11.2 µM (active)
3,CC(N)C(=O)OC(C)(C)Cc1ccc(Cl)cc1 (stereo not drawn),1 µM (active)
4,COC(=O)C1=CCCN(C)C1,inactive
5,c1ccc2nc(N3CCNCC3)ccc2c1,11.2 µM (active)
6,COc1ccc(C(=O)N2CCCC2=O)cc1,inactive
7,CNC(=O)Oc1ccc2c(c1)[C@]1(C)CCN(C)[C@@H]1N2C,3.98 µM (active)
8,Cc1cc(C(C)(C)C)cc(C)c1CC1=NCCN1,8.91 µM (active)
9,O=C(O)c1nn(Cc2ccc(Cl)cc2Cl)c2ccccc12,inactive
10,NC(=O)CN1CCCC1=O,inactive
11,NC(N)=NC(=O)c1nc(Cl)c(N)nc1N,12.6 µM (active)
12,CC[C@H]1CN2CCc3cc(OC)c(OC)cc3[C@@H]2C[C@@H]1C[C@H]1NCCc2cc(OC)c(OC)cc21,0.0891 µM (active)

# Test: qHTS for differential inhibitors of proliferation of Plasmodium falciparum line 3D7 (AID 1876)
# Settings: P. falciparum 3D7 proliferation inhibition; series mostly up to 28.7 µM
row,Compound,Potency
1,C[N+](C)(C)CCCCCCCCCC[N+](C)(C)C,0.355 µM (active)
2,NC(N)=N/N=C/c1c(Cl)cccc1Cl,6.31 µM (active)
3,COC(=O)C1=CCCN(C)C1,inactive
4,COc1ccc(C(=O)N2CCCC2=O)cc1,inactive
5,CNC(=O)Oc1ccc2c(c1)[C@]1(C)CCN(C)[C@@H]1N2C,4.47 µM (active)
6,O=C(O)c1nn(Cc2ccc(Cl)cc2Cl)c2ccccc12,inactive
7,NC(=O)CN1CCCC1=O,inactive
8,NC(N)=NC(=O)c1nc(Cl)c(N)nc1N,11.2 µM (active)
9,CC[C@H]1CN2CCc3cc(OC)c(OC)cc3[C@@H]2C[C@@H]1C[C@H]1NCCc2cc(OC)c(OC)cc21,0.0794 µM (active)

# Test: qHTS for differential inhibitors of proliferation of Plasmodium falciparum line D10 (AID 1877);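 further: parasites grown with compound for 72 h before DNA staining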
# Settings: series mostly up to 28.7 µM
row,Compound,Potency
1,CCCCCCCCC(=O)NCc1ccc(O)c(OC)c1,inactive
2,C[N+](C)(C)CCCCCCCCCC[N+](C)(C)C,1.26 µM (active)
3,NC(N)=N/N=C/c1c(Cl)cccc1Cl,11.2 µM (active)
4,CC(N)C(=O)OC(C)(C)Cc1ccc(Cl)cc1 (stereo not drawn),inactive
5,COC(=O)C1=CCCN(C)C1,inactive
6,c1ccc2nc(N3CCNCC3)ccc2c1,inactive
7,COc1ccc(C(=O)N2CCCC2=O)cc1,inactive
8,CNC(=O)Oc1ccc2c(c1)[C@]1(C)CCN(C)[C@@H]1N2C,4.47 µM (active)
9,O=C(O)c1nn(Cc2ccc(Cl)cc2Cl)c2ccccc12,inactive
10,NC(=O)CN1CCCC1=O,inactive
11,NC(N)=NC(=O)c1nc(Cl)c(N)nc1N,8.91 µM (active)
12,CC[C@H]1CN2CCc3cc(OC)c(OC)cc3[C@@H]2C[C@@H]1C[C@H]1NCCc2cc(OC)c(OC)cc21,0.141 µM (active)
